Drawing on ChEMBL document CHEMBL2218924, “A broad activity screen in support of a chemogenomic map for kinase signalling research and drug discovery” (Biochem J, 2013), this text covers residual activity for 32 compounds.

The assay deals with T1, Serine/threonine-protein kinase Sgk3 (Homo sapiens) (UniProt Q96BR1).
T1 sequence (whole entry): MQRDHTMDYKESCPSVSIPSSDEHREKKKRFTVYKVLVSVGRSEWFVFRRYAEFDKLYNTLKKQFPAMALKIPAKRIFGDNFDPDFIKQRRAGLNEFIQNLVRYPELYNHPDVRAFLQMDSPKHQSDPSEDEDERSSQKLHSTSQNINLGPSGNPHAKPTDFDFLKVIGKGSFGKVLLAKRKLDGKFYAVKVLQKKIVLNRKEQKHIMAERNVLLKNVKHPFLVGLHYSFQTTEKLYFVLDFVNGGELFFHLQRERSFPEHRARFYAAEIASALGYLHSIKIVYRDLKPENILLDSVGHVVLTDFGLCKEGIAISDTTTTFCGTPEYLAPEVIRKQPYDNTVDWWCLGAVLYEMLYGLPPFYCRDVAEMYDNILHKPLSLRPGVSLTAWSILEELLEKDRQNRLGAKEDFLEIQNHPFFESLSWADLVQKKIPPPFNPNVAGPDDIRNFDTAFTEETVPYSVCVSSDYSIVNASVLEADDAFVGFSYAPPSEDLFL
As to conditions: at 1 µM.
Usually residual activity stands for the signal under treatment as a percentage of the control signal. `O=C(O)c1ccc2c3c1cccc3c(=O)n1c3ccccc3nc21`: the residual activity is 105%. The value for `COc1cc2ncnc(Nc3ccc(O)c(Br)c3)c2cc1OC` was 99%. On to `N#C/C(=C(\N)Sc1ccc(N)cc1)c1ccccc1C(F)(F)F`, for which the residual activity was 102%.

For `CC[n+]1c(/C=C/N(C)c2ccccc2)n(-c2ccccc2)c2ccc(-c3nc4ccccc4s3)cc21`, the residual activity came out at 99%. For the compound `Nc1ncnc2c1c(-c1ccc(Oc3ccccc3)cc1)cn2C1CCCC1`, the residual activity was 104%. Next, `CCCCc1c(-c2ccc(OC)cc2)[nH]c2nccnc12`: 100%; `Cc1cc2ncc(-c3ccccc3)nc2cc1C`: 108%; `O=C1Nc2ccc(Cl)cc2/C1=C/c1cc(Cl)c(O)c(Cl)c1`: 95%. The value for `c1ccc(-c2n[nH]c3c2oc2ccccc23)cc1` was 94%; that for `COc1cc2ncnc(Nc3ccc(NC(=O)c4ccccc4)cc3)c2cc1OC` was 96%; that for `Cc1ccc(S(=O)(=O)/C=C/C#N)cc1` was 103%. The value for `Cc1nc2cc3nc(-c4cccs4)cnc3cc2n1C` was 94%. `O=C1Cc2c([nH]c3ccc(Br)cc23)-c2ccccc2N1`: the residual activity was determined as 91%.

With `CC(C)[C@H](CO)Nc1nc(Nc2cc(N)cc(Cl)c2)c2ncn(C(C)C)c2n1`, the residual activity stood at 98%. As for `COc1ccc(CNc2nc(N(CCO)CCO)nc3c2ncn3C(C)C)cc1`, the residual activity came out at 114%. Next, `Nc1nc(Nc2ccc(S(N)(=O)=O)cc2)nn1C(=O)c1c(F)cccc1F`: 106%; `NC(=O)Nc1sc(-c2ccc(F)cc2)cc1C(N)=O`: 93%.

`O=C(Nc1cccc(Nc2cc(Nc3cccc(C(F)(F)F)c3)ncn2)c1)C1CC1`: the residual activity is 96%. As for `CCN(CC)CCCCN1c2ccccc2Oc2ccc(Cl)cc21`, the residual activity turned out to be 107%. For the compound `CC(C)n1cnc2c(NCc3ccccc3)nc(NCCCO)nc21`, the residual activity worked out at 89%. Next, `C[C@@H](N)[C@H]1CC[C@H](C(=O)Nc2ccncc2)CC1`: 101%; `O=C1c2ccccc2-[n+]2ccc3c([nH]c4ccccc43)c21`: 99%; `Cc1cc(Nc2nc(-c3ccccc3)nc3ccccc23)n[nH]1`: 107%. Next, `Nc1ccc2ncnc(NCCc3ccc(Oc4ccccc4)cc3)c2c1`: 109%; `CCOc1cc2ncnc(Nc3cccc(Br)c3)c2cc1OCC`: 108%; `CNc1cc2c(Nc3cccc(Br)c3)ncnc2cn1`: 103%. As to `CCC(=O)Nc1ccc2ncnc(Nc3cccc(Br)c3)c2c1`, the residual activity came out at 105%. `COc1ccc(C(=O)Nc2sc3c(c2C(N)=O)CCCC3)cc1OC`: the residual activity worked out at 74%. Regarding `COc1cccc(-c2cc(=O)c3ccccc3o2)c1N`, the residual activity came out at 104%. With `Nc1ncnc2c1cnn2-c1ccccc1`, the residual activity was determined as 94%. Regarding `CO[C@H]1C[C@@H]2CC[C@@H](C)[C@@](O)(O2)C(=O)C(=O)N2CCCC[C@H]2C(=O)O[C@H]([C@H](C)C[C@@H]2CC[C@@H](O)[C@H](OC)C2)CC(=O)[C@H](C)/C=C(\C)[C@@H](O)[C@@H](OC)C(=O)[C@H](C)C[C@H](C)/C=C/C=C/C=C/1C`, the residual activity was determined as 112%. The value for `Nc1nc(Nc2ccc(S(N)(=O)=O)cc2)nn1C(=S)Nc1c(F)cccc1F` was 88%.
